The whole screen tested about 320,000 compounds, of which about 22,000 (6.9%) were called active. About 27% were inconclusive and are not listed. The list comes from a sample in which actives are over-represented; it also holds similar structures and randomly drawn compounds. Unmarked numbers belong to inactive results. Calls come from the whole dose curve; as a rule, active = well fitted inhibition curve with a large enough effect; inconclusive = small, poorly fitted or top-dose-only effect, or another doubt; inactive = no such curve, though single readings can be large or run the other way. Where a SMILES comes first, the peptide text is derived from it. [ ]: non-standard residue; d: D form. The star is where a group is joined. ξ: configuration not given here. Cbz = O=C(OCc1ccccc1)*; ξL = CC(C)CC(N)C(=O)O; ξP = O=C(O)C1CCCN1
Assay: Primary qHTS for delayed death inhibitors of the malarial parasite plastid, 96 hour incubation
Settings: P. falciparum luciferase reporter growth; series mostly up to 28.7 µM; activity change, negative = inhibition: at the top concentration
Procedure, shortened: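 Parasite growth measured via integrated firefly luciferase reporter in P. falciparum. Infected erythrocytes at 2% hematocrit, 0.05% parasitemia final were treated 96 hours at 37 C under 5% CO2, and luminescence was read.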
% is set by controls: 0 for no effect and ±100 for the full control effect; potency is the fitted concentration of half-maximal effect.

Compound | activity change, negative = inhibition | Potency
O=C(CCc1c[nH]c2ccccc12)NCCOc1ccccc1 | 17.4% | 
O=C(NCc1ccco1)C(c1ccncc1)N(C(=O)Cn1nnc2ccccc21)c1ccccc1 (stereo unspecified) | -0.183% | 
NC(=O)C1CCN(C(=O)c2ccc3c(=O)n(Cc4cccc(Br)c4)c(=S)[nH]c3c2)CC1 | 18.4% | 
COc1cc(C2C(C(=O)c3ccco3)=C(O)C(=O)N2c2cc(C)on2)ccc1OCc1ccccc1 (stereo unspecified) | -4.61% | 
CCOC(=O)C1(Cc2ccccc2C)CCCN(C(=O)CCc2c(C)noc2C)C1 (stereo unspecified) |  | 11.7 µM (active)
COc1cc(C(=O)NCC2(c3ccccc3)CCCC2)ccc1OC(C)C | 33% | 
CCCCCCC(=O)Nc1nc(C)c(-c2csc(Nc3cccc(OC)c3)n2)s1 |  | 7.38 µM (active)
O=C(Cc1c[nH]c2ccccc12)OCCOC(=O)Cc1c[nH]c2ccccc12 |  | 5.22 µM (active)
O=C1/C(=C/c2coc3ccc(O)cc3c2=O)SC(=S)N1c1ccccc1 | 75.1% | 
CC(C)OCCCNc1ncnc2c1[nH]c1ccc(F)cc12 |  | 0.185 µM (active)
Clc1ccc(C[n+]2cc(-c3ccc(Cl)cc3)n3c2CCC3)cc1 |  | 0.37 µM (active)
COc1ccc(NC(=O)CC2COc3ccccc3O2)c(OC)c1 (stereo unspecified) | 245% | 
Cc1ccc(F)cc1NC(=O)N1CCCN(c2ccc(C(F)(F)F)cn2)CC1 | -5.35% | 
CCOC(=O)N1CCN(C(=O)CSc2nnc(-c3c[nH]c4ccccc34)n2CCOC)CC1 | 0.202% | 
CCN1CCN(C(=O)C2CCCN(S(=O)(=O)c3ccc(OC)c(OC)c3)C2)CC1 (stereo unspecified) | -7.76% | 
O=C(/C=C/c1cccc([N+](=O)[O-])c1)N1CCN(Cc2ccccc2)CC1 | 16.1% | 
O=C(CN1CCCCC1)Nc1ccc(Br)cc1C(=O)c1ccccc1Cl |  | 1.85 µM (active)
CC(=O)O[C@H]1CC[C@@]2(C)[C@@H](CC[C@@H]3[C@@H]2CC[C@]2(C)[C@@H](C(C)(C)O)C[C@@H]32)C1 | -8.75% | 
CN(Cc1c(F)cccc1Cl)S(=O)(=O)c1cccs1 | 43% | 
CCOC(=O)C1(Cc2cccc(OC)c2)CCN(Cc2csc(C(C)=O)c2)CC1 | 20.7% | 
CC1CCCN(S(=O)(=O)c2ccc(-c3ccc(=O)[nH]n3)o2)C1 (stereo unspecified) | -16.1% | 
COc1ccc(OC)c(CCNC(=O)c2nn(C)c3c2CS(=O)(=O)c2ccccc2-3)c1 | 32.5% | 
COc1cccc(NC(=O)c2nn(C34CC5CC(CC(C5)C3)C4)cc2[N+](=O)[O-])c1 |  | 8.28 µM (active)
CC(NCCc1ccc(S(N)(=O)=O)cc1)C(=O)NCc1ccccc1 (stereo unspecified) | -7.88% | 
COc1ccc2cc1Oc1ccc(cc1)C[C@H]1c3cc(c(OC)cc3CCN1C)Oc1c(O)c(OC)cc3c1[C@H](C2)N(C)CC3 |  | 1.85 µM (active)
CCOC(=O)c1ccc(N2C(=O)CC(N(C)Cc3ccccc3)C2=O)cc1 (stereo unspecified) |  | 1.47 µM (active)

Compound | activity change, negative = inhibition | Potency
Cc1ccc2nc(N3CCN(C(=O)c4ccco4)CC3)sc2c1 | -9.37% | 
O=C(Nc1nc2c(F)cc(F)cc2s1)C1COc2ccccc2O1 (stereo unspecified) | -7.95% | 
c1ccc(CCNC2CCCCCC2)cc1 | 38.6% | 
C=CCNC(=O)COc1coc(CN2CCN(Cc3ccccc3)CC2)cc1=O |  | 13.1 µM (active)
CC(=O)Nc1ccc(S(=O)(=O)N2CCn3cccc3C2C)cc1 (stereo unspecified) | -27.5% | 
CCCc1cc(=O)oc2cc(OCC(=O)Nc3ccc(CN4CCOCC4)cc3)c(Cl)cc12 |  | 10.4 µM (active)
CC(C)CC(NC(=O)C1CCCN1C(=O)[C@@H](C)NC(=O)OCc1ccccc1)C(=O)NCC(N)=O (stereo partly specified) (Cbz-[dA][ξP][ξL]G-NH2) | 19.9% | 
COC(=O)c1ccc(/C=C2/C(=O)Oc3ccccc32)cc1 | 17.3% | 
Clc1cc(NC2CCCCC2)ncn1 | 14.6% | 
CC(=O)c1cccc(NC(=O)C2COc3ccccc3O2)c1 (stereo unspecified) |  | 2.62 µM (active)
CCOC(=O)C1(Cc2ccccc2C)CCCN(S(C)(=O)=O)C1 (stereo unspecified) | -32.4% | 
COc1cc2ccccc2cc1C(=O)Nc1nc(C)c(C(C)=O)s1 | 167% | 
O=C(OCc1nnc(-c2ccccc2)o1)c1cc(=O)[nH]c2ccccc12 | 10.2% | 
COCCN1C(=O)N(c2ccc(Cl)cc2)C(=O)C1CC(=O)Nc1cc(OC)cc(OC)c1 (stereo unspecified) | -17% | 
CCCN(CC(=O)Nc1ccc(C(N)=O)cc1)CC(=O)Nc1ccccc1C | 3.33% | 
CCn1c(SCC(=O)NC2CC2)nnc1-c1ccccc1OC | -14.8% | 
COc1cc(C)c(C)cc1S(=O)(=O)N1CCCc2ccccc21 | -9.05% | 
OCCC1CN(Cc2ccc3nsnc3c2)CCN1C1CCCCC1 (stereo unspecified) |  | 10.4 µM (active)
O=C(NNC(=O)C(O)c1ccccc1)NC1CCCCC1 (stereo unspecified) | 56.9% | 
COc1cc(C(=O)N(Cc2ccc(N(C)C)cc2)C2CCS(=O)(=O)C2)cc(OC)c1OC (stereo unspecified) | -19.2% | 
COc1ccc2nc(N3CCCC(O)C3)c(C#N)cc2c1 (stereo unspecified) | 18.5% | 
COc1ccc(C(=O)CCC(=O)Nc2cccnc2)c(OC)c1 | 7.01% | 
CC1(C)O[C@H]2CC(=O)OCC23[C@H]2CC[C@@]4(C)[C@H](c5ccoc5)OC(=O)[C@H]5O[C@]54[C@]2(C)C(=O)C[C@@H]13 (stereo partly specified) | 7.54% | 
O=C(COc1coc(CN2CCN(c3ccccc3)CC2)cc1=O)Nc1ccccc1F | 2.2% | 
CC1CCN(C(=O)Cn2cc(C(=O)c3ccco3)c3ccccc32)CC1 |  | 10.4 µM (active)
CCCN(CC(=O)Nc1ccccc1C)C(=O)c1ccc2[nH]c3c(c2c1)CC(C)CC3 (stereo unspecified) |  | 13.1 µM (active)

Compound | activity change, negative = inhibition | Potency
Clc1ccc(C[n+]2cc(-c3ccccc3)n3c2CCC3)cc1 |  | 0.586 µM (active)
Cc1cccc(NC(=O)Cn2cc(C(=O)c3ccco3)c3ccccc32)c1 | 191% | 
COc1ccc(-c2c(NC(=O)c3ccco3)oc3ccc(Cl)cc3c2=O)cc1 | -23.7% | 
CC[C@H](C)C(=O)N[C@H]1CCCN1C(=O)/C=C/c1ccccc1 | 41% | 
CC(Sc1nnc(COc2ccccc2)n1-c1ccccc1)C(=O)O (stereo unspecified) | -4.37% | 
Cc1cc(NC(=O)c2ccc(F)cc2)ccc1NC(=O)c1ccco1 | 0.99% | 
CCc1nnc(NC(=O)CSCc2cc(=O)n3cc(C)sc3n2)s1 | 29.2% | 
CC1(C)C(C=C(Cl)Cl)C1C(=O)N(Cc1ccc(Cl)cc1)C1CCS(=O)(=O)C1 (stereo unspecified) |  | 11.7 µM (active)
CCCc1cc(=O)[nH]c(SCC(=O)N2C(C)CCCC2C)n1 (stereo unspecified) | 5.23% | 
CC(C)(C)NC(=O)C(c1ccc(Cl)cc1)N(CCO)C(=O)c1snc(C(N)=O)c1N (stereo unspecified) | 202% | 
CCOc1ccc(C(=O)COC(=O)c2ccc(-n3cnnn3)cc2)cc1 | -1.17% | 
Cc1cc(C)cc(NC(=O)COc2coc(CN3CCN(c4ccccc4)CC3)cc2=O)c1 | -27.2% | 
COc1cccc(NC(=O)CSc2nnc(-c3cccnc3)o2)c1 | 57.6% | 
CCOc1ccc2nc(N3CCCN(C(=O)Nc4ccccc4C)CC3)c(C#N)cc2c1 |  | 13.1 µM (active)
Cc1cc(Cl)c2oc(C(=O)N(C)C(C)c3ccccn3)c(C)c2c1 (stereo unspecified) | -22.1% | 
Cc1ccc2nc(N3C(=O)C(O)=C(C(=O)c4ccco4)C3c3cccc(O)c3)sc2c1 (stereo unspecified) |  | 9.28 µM (active)
O=C(Nc1nc(-c2ccncc2)cs1)C1COc2ccccc2O1 (stereo unspecified) | 5.96% | 
CC(=O)c1cccc(NC(=O)C2CCN(C(=O)c3ccccc3Cl)CC2)c1 | -21.5% | 
COc1ccc(C2NC(=O)C(=O)/C2=C(\O)c2ccc(Cl)cc2)cc1OC (stereo unspecified) | -2.4% | 
COC(=O)C(O)(c1ccc(NC(=O)c2ccco2)c(OC)c1)C(F)(F)F (stereo unspecified) | 2.22% [at 5.75 µM] | 
CCOc1ccccc1NC(=O)Cc1cccs1 | 341% | 
CC1CCc2[nH]c3ccc(C(=O)N(C)CC(=O)Nc4cccc(F)c4)cc3c2C1 (stereo unspecified) | -0.213% | 
CCCCCNC(=O)C1c2ccccc2Oc2ccccc21 | 0% | 
O=C(COC(=O)CNC(=O)C1CCCCC1)Nc1cccc(F)c1 | 9.28% | 
CN(C)c1nc(Nc2ccc(Cl)c(Cl)c2)nc(N(C)C)n1 | -16.4% | 
CC1CCC2CCCCC2N1C(=O)c1cc([N+](=O)[O-])cc([N+](=O)[O-])c1 (stereo unspecified) | -2.82% | 

Compound | activity change, negative = inhibition | Potency
COc1ccc(CNC(=O)CCC(=O)Nc2nnc(C(C)C)s2)cc1 | 0% | 
Cc1cccc(N(C(=O)c2sc(C)nc2C)C(C(=O)NCC2CCCO2)c2ccccc2)c1 (stereo unspecified) | -28.1% | 
CC1(C)NC(=O)N(CC(=O)Nc2cc(C(F)(F)F)cc(C(F)(F)F)c2)C1=O | 0% | 
O=C1c2ccccc2S(=O)(=O)N1Cc1c(F)cccc1Cl | 2.02% | 
O=C(COC(=O)Cc1c[nH]c2ccccc12)NCCc1ccccc1 | 15.9% | 
O=C1NN(c2ccccc2)C(=O)/C1=C/c1ccc(-c2cccc(C(=O)O)c2)o1 | -0.0242% | 
CCNC(=S)N(CCN(CC)CC)Cc1cc2cc3c(cc2[nH]c1=O)OCCO3 | -17.8% | 
COc1cccc(NC(=O)CN(C)CC(=O)c2c(N)n(Cc3ccccc3)c(=O)n(C)c2=O)c1 | -24.5% | 
CCOC(=O)C1(Cc2cccc(OC)c2)CCN(C(C)CC(C)(C)O)CC1 (stereo unspecified) | 41.4% | 
O=C(O)c1ccccc1OCc1ccccc1Cl | 1.98% | 
C=CCCC(=O)Nc1nc(C)c(-c2csc(Nc3ccc(Cl)cc3)n2)s1 |  | 0.657 µM (active)
CC(C)(C)C(=O)CN1C2=NCCN2c2ccccc21 | -4.41% | 
Cc1noc(C)c1CCC(=O)O | 2.96% | 
CCOC(=O)c1ccc(N2C(=O)CC(N3CC(C)OC(C)C3)C2=O)cc1 (stereo unspecified) | 7.59% | 
N#Cc1ccc(Cn2cc(C(=O)c3ccco3)c3ccccc32)cc1 | 8.66% | 
O=C(Cc1ccc(Br)cc1)NCCN1CCOCC1 | 0.209% | 
O=C1[C@@H]2C(c3cccnc3)=NO[C@@H]2C(=O)N1c1ccc(Cl)cc1Cl | 33.2% | 
CCOC(=O)c1ccc(N2C(=O)CC(N3CCN(C(=O)c4ccccc4)CC3)C2=O)cc1 (stereo unspecified) | 25.2% | 
CC(C)c1ccc(S(=O)(=O)NC2CCCC2)cc1 | 53.9% | 
COc1ccc(C(=O)NCc2nnc(SCC(=O)NC3=NCCS3)n2C)cc1 | 16.2% | 
CC(C)[C@H](NC(=O)OCc1ccccc1)C(=O)OCc1ccccc1 | 19.1% | 
Cn1cnnc1Sc1ccc(CN2CCN(C3CCCC3)C(CCO)C2)o1 (stereo unspecified) | 1.4% | 
Cc1ccc(C)c(OCCC(=O)OCC(=O)c2ccc3c(c2)NC(=O)CO3)c1 | 21.2% | 

Source: PubChem BioAssay AID504834 (National Center for Advancing Translational Sciences (NCATS), 2011)
